KCNQ2 block – inhibitors of rat KCNQ2 potassium channel. O88943. CHO-K1 KCNQ2, FluxOR thallium flux, 20 min; hits give low values. B-score at 10 µM. 1.1% of 310,000 active. AID 2156;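 active = fluorescence ratio B-score at most minus 3 library SDs, with starting brightness B-score within 2 library SDs, cut at about -5.5 in these data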
Target sequence (O88943 whole entry, looked up): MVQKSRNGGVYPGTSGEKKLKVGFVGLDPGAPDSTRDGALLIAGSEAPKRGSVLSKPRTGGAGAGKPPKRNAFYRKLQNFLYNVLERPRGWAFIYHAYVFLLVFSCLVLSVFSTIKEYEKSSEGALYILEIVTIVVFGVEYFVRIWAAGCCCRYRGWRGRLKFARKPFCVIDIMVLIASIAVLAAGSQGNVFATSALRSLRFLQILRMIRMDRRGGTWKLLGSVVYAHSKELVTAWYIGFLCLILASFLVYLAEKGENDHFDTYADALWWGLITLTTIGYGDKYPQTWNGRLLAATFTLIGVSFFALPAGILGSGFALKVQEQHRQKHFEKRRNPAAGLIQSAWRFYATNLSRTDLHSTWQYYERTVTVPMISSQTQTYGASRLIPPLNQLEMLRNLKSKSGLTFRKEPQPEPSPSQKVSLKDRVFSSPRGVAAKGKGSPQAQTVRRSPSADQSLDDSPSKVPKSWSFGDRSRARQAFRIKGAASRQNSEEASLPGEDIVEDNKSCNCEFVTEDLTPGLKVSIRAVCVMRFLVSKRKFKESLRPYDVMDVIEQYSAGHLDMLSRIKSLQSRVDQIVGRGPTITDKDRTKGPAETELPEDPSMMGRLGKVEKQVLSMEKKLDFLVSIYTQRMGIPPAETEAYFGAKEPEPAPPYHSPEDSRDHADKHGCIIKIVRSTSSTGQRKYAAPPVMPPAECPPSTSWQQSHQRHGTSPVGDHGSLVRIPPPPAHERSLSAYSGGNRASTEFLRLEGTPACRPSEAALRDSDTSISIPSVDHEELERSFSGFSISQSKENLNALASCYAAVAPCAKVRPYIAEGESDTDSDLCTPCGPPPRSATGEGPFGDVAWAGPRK
KCNQ2 pot – KCNQ2 (rat) channel potentiation. CHO-K1 KCNQ2, FluxOR thallium flux fluorescence; hits give high values. B-score at 10 µM. O88943. 0.54% of 310,000 active;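 active = fluorescence ratio B-score at least 3 SD of library B-scores, with initial fluorescence B-score within 3 of them, cut at about 5.3 in these data; same plate scores as AID 2156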;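 note: B-score of peak minus minimum over baseline fluorescence ratio after K+ and Tl+ stimulus; positive B-score means potentiation of KCNQ2 with more thallium influx and brighter signal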
KCNQ2 block conf – rat KCNQ2 channel inhibition, confirmatory screen | shares compounds with KCNQ2 block | KCNQ2-expressing cells, thallium flux; hits give low values | activity change, negative = inhibition, % at 10 µM | 57% of 1,000 active | AID 493025;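 note: 0% = vehicle wells and values are ratio percent relative to vehicle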
KCNQ1 spec – KCNQ2 inhibitor that also affects human KCNQ1 channel | shares compounds with KCNQ2 block | 15% of 1,000 active | AID 493026 | activity change, negative = inhibition, % at 10 µM | KCNQ1-expressing cells, FluxOR thallium flux fluorescence; hits give low values;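 active = activity change at least 3 SD of negative controls below their mean in both duplicate wells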;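 note: CHO cells stably transfected with KCNQ1 and depolarized by potassium stimulus; peak minus minimum fluorescence over baseline after thallium addition; 0% = vehicle negative control and -100% = blank without thallium stimulus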
CHO Tl ctr – activity in parental CHO cells lacking KCNQ2; 14% of 1,000 active; thallium flux counter-screen; hits give low values; shares compounds with KCNQ2 block; activity change, % at 10 µM;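 note: 0% = vehicle negative controls with stimulus buffer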
KCNQ2 inh confirm – rat KCNQ2 inhibition confirmed by electrophysiology | AID 588531 | shares compounds with KCNQ2 block | calls only at 10 µM | 49% of 550 active | KCNQ2-expressing cells, automated patch clamp current
An asterisk follows results filed as active; i = inactive; / = not tested or not shown; + = active, no number. A selection: hits, their analogues and other compounds. The true share with any hit is near 1.6%. Unless noted, the rule behind the calls is not given here.

SMILES	KCNQ2 block	KCNQ2 pot	KCNQ2 block conf	KCNQ1 spec	CHO Tl ctr	others
COc1ccc(/C=N/NC(=O)c2c(Br)cnn2C)c2ccccc12	i	/	/	/	/
CC1=NN(C(=O)c2csc(C)c2)C(O)(C(F)(F)F)C1 (centres undefined)	i	2.9	/	/	/
O=C(CN1C(=O)C(c2ccccc2)Oc2cccnc21)NCc1ccccc1F (centres undefined)	-6.8*	-6.8	-22%*	i	i	KCNQ2 inh confirm=+
N#CCCN(Cc1ccccc1)C(=O)c1nccnc1C(=O)O	i	0.98	/	/	/
Cc1cc(C(=S)N2CCOCC2)c(C)n1-c1ccc(F)cc1	i	/	/	/	/
CCC(OC(=O)c1nsc(Cl)c1Cl)C(=O)NCC1CCCO1 (centres undefined)	i	0.17	/	/	/
Cc1cc(C)c(-c2noc(C(=O)OC(C)(C)C)c2C(=O)OC(C)(C)C)c(C)c1	-10*	-10	i	i	i
CN(C)/C=N/c1sc2c(c1C#N)CCCCC2	i	1.5	/	/	/
O=C(COc1ccccc1-c1ccccc1)NCc1ccco1	-8.5*	-8.5	i	i	i
COc1cc2cc(C(c3nnnn3C3CCCC3)N3CCCCC3)c(=O)[nH]c2cc1OC (centres undefined)	-7*	-7	-22%*	i	i	KCNQ2 inh confirm=+
CN(CC(=O)Nc1ccccc1Br)C(=O)c1cc([N+](=O)[O-])ccc1N1CCOCC1	i	1.3	/	/	/
COc1ccc(C2SCC(=O)N2CC23CC4CC(CC(C4)C2)C3)cc1 (centres undefined)	-6.9*	-6.9	-33%*	i	i	KCNQ2 inh confirm=i
Cc1onc(-c2ccccc2Cl)c1C(=O)NCCn1c(C)cc2ccccc21	-12*	-12	-36%*	i	i	KCNQ2 inh confirm=+
CC(=O)Nc1c2c(nn1-c1cccc(Cl)c1)CS(=O)(=O)C2	i	1.3	/	/	/
CC(C)C(c1nnnn1Cc1ccccc1)N(Cc1ccco1)Cc1cccs1 (centres undefined)	-9*	-9	-44%*	-45%*	-41%*	KCNQ2 inh confirm=i
CCC(=O)NC(=S)NNC(=O)c1ccccc1[N+](=O)[O-]	i	/	/	/	/
CCCN(CC(=O)Nc1ccccc1OC)C(=O)c1cc(-c2cccs2)nn1-c1ccccc1	-9.3*	-9.3	-32%*	i	i	KCNQ2 inh confirm=+
Clc1ccc(CSc2cc3c(nn2)-c2ccccc2CC3)cc1Cl	-8.3*	-8.3	-27%*	i	i	KCNQ2 inh confirm=i
Cc1sc(NC(=O)COc2ccccc2)c(C#N)c1-c1ccccc1	i	/	/	/	/
COc1cccc(C(C[N+](=O)[O-])c2c(C)[nH]n(-c3ccccc3)c2=O)c1 (centres undefined)	-12*	-12	i	i	i
CC1(c2ccc(OC(F)F)cc2)NC(=O)N(CC(=O)Nc2ccc(Cl)cc2F)C1=O (centres undefined)	i	/	/	/	/
CN(C)S(=O)(=O)c1ccc(N2CCCC2)c(C(=O)NNC(=O)c2ccc(Br)cc2)c1	-10*	-10	-24%*	i	i	KCNQ2 inh confirm=+
CCOC(=O)C1C(C(=O)Nc2cccc(C(F)(F)F)c2)C1C(=O)NC(C)C (centres undefined)	i	/	/	/	/
Cc1ccc(NC(=O)COc2cccc(C)c2C)cc1S(=O)(=O)N1CCCCCC1	-8.8*	-8.8	-36%*	-32%*	-24%*	KCNQ2 inh confirm=i
Cc1cc(Cl)cc(C)c1OCCNCc1ccccc1	-6.9*	-6.9	i	i	i
SMILES	KCNQ2 block	KCNQ2 pot	KCNQ2 block conf	KCNQ1 spec	CHO Tl ctr	others
C=CCNC(=O)/C(C#N)=C/c1ccccc1Cl	-6.7*	-6.7	i	i	i
COc1ccc(/C=C/C(=O)CC(O)(c2ccccc2)C(F)(F)F)cc1 (centres undefined)	i	/	/	/	/
CC1CCN(C(=O)CSc2ccc(-c3ccccc3)nn2)CC1	i	/	/	/	/
Cc1nc([N+](=O)[O-])c(C(=O)OCc2ccccc2C#N)n1C	i	2	/	/	/
CCN(CC)c1c([N+](=O)[O-])c(=O)n(C)c2ccccc12	i	/	/	/	/
Cc1cc(NC(=O)c2c(C)noc2C)no1	i	0.08	/	/	/
COc1ccc(N2C(=O)C3NN=C(C(=O)OCc4ccccc4)C3C2=O)cc1 (centres undefined)	i	0.67	/	/	/
NNC(=O)c1ccc(COc2ccc3ccccc3c2)o1	i	1.2	/	/	/
Cc1ccc(S(=O)(=O)C2CS(=O)(=O)CC2O)cc1 (centres undefined)	i	0.88	/	/	/
CN(c1ccccc1)S(=O)(=O)c1cccc(C(=O)Nc2nn[nH]n2)c1	i	0.08	/	/	/
O=C(CCC(=O)N1CCCCC1)Nc1ccc(Cl)c(Cl)c1	i	/	/	/	/
COc1cc2cc(C(c3nnnn3Cc3ccc(F)cc3)N3CCCCCC3)c(=O)[nH]c2cc1OC (centres undefined)	-7.7*	-7.7	-28%*	i	i	KCNQ2 inh confirm=+
Clc1ccc(/C(Cc2nc3ccccc3[nH]2)=N\Nc2ccccc2)cc1	-6.6*	-6.6	-38%*	i	i	KCNQ2 inh confirm=i
CC1(C)CC(c2nc(-c3ccc([N+](=O)[O-])cc3)cs2)CCO1 (centres undefined)	i	/	/	/	/
COc1ccc(C(=O)NCC(=O)N/N=C/c2cccc(OC(=O)c3ccco3)c2)cc1OC	i	/	/	/	/
COc1ccccc1NC(=O)c1csc2c1CCCC2	i	/	/	/	/
CCn1c(C(=O)OC)cc2c1ccn2-c1ccc(F)cc1	i	/	/	/	/
CN(CC(=O)Nc1ccccc1Sc1ccccc1)C1CCCCC1	-6.7*	-6.7	-37%*	-35%*	-27%*	KCNQ2 inh confirm=i
Cc1ccccc1CN1CCN(Cc2ccccc2C(F)(F)F)CC1	i	/	/	/	/
Cc1c(Br)c([N+](=O)[O-])nn1CC(=O)NCc1cccnc1	i	/	/	/	/
CCOC(=O)c1c(-c2cccs2)csc1NC(=O)C(C)(C)C	-7*	-7	-35%*	-37%*	-34%*	KCNQ2 inh confirm=i
O=c1cc(Cl)[nH]c(=O)n1Cc1ccccc1	i	1.1	/	/	/
CCOC(=O)COc1ccc2ccccc2c1/C=C/[N+](=O)[O-]	i	/	/	/	/
Cc1ccc(NC(=O)CCn2c(=O)[nH]c3ccsc3c2=O)cc1F	i	0.23	/	/	/
Cc1nnsc1C(=O)N1CCN(c2cc(C(F)(F)F)ccn2)CC1	i	1.3	/	/	/
SMILES	KCNQ2 block	KCNQ2 pot	KCNQ2 block conf	KCNQ1 spec	CHO Tl ctr	others
Cc1ccc(NS(=O)(=O)c2ccc(-c3cnc(C4CC4)o3)cc2)cc1	i	/	/	/	/
O=C(CNS(=O)(=O)c1ccc(Br)s1)N1CCC(N2CCCCC2)CC1	i	/	/	/	/
Clc1cccc(Cl)c1CSc1cc2c(nn1)-c1ccccc1CC2	-8.5*	-8.5	i	i	i
COc1ccccc1CNC(=O)C1CCCN(S(=O)(=O)c2ccc3c(c2)C(C)(C)C(=O)N3C)C1 (centres undefined)	i	/	/	/	/
C=CCN(C)CC/C=C1\c2ccccc2CSc2ccccc21	i	/	/	/	/
Cc1cccc(SC2CCN(C(=O)C3CCC(=O)N(C4CC4)C3)CC2)c1 (centres undefined)	i	/	/	/	/
